The record followed here is PubChem BioAssay AID434926 (Sanford-Burnham Center for Chemical Genomics, 2010).

Molecules are shown by their SMILES. Some of the results follow. Values without a mark were called inactive. Activity calls are given as the source filed them.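 Rule for the calls: active = at least twofold enzyme activation in any of six single-dose repeats, which the averaged readout prints as negative percent; inactive = the rest.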

This test deals with Intestinal-type alkaline phosphatase (Homo sapiens) (UniProt P09923). The test is described as follows: human IAP activators, confirmation, biochemical, luminescence, single concentration, uHTS hits (AID 434926). Conditions: purified IAP, CDP-Star luminescence, 30 min; at 8.3 µM; active compounds read low.
Sequence of Intestinal-type alkaline phosphatase (Homo sapiens) (P09923 whole entry, looked up): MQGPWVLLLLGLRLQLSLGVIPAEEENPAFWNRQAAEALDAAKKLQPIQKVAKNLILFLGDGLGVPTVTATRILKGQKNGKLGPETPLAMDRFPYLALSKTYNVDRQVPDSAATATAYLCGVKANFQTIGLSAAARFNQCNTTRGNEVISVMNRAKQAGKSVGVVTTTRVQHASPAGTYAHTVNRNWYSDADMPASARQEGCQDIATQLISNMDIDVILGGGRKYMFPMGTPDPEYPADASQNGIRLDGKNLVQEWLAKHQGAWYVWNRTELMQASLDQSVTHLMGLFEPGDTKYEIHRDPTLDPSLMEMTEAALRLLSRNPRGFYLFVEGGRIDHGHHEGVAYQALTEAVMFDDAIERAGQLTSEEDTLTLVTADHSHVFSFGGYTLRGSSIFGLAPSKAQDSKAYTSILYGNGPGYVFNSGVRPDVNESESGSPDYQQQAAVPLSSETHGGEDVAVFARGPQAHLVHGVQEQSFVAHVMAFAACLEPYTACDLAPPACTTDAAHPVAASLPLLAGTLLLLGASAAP

On to `CCC(C(=O)Nc1ccc(C(C)C)cc1)c1ccccc1` (centres undefined), for which the activation (%Activity, negative = activation) is -30.6%.
As to `O=c1c(/C=N/O)coc2ccc(Cl)cc12`, the activation (%Activity, negative = activation) is -11.6%.
Take `C#CCOCCOCCOCCNc1nc(N2CCN(C(=O)CCCCCCCCCCNC(=O)[C@H]([C@@H](C)CC)n3cc(CCCCN=C(N)N)nn3)CC2)nc(N2CCN(C(=O)CCCCCCCCCCNC(=O)[C@H](CO)n3cc(CCCSC)nn3)CC2)n1`: the activation (%Activity, negative = activation) was 38.5%.
`O=C(Nc1cccc(-c2cccc(Cl)c2)c1)C1CCN(C2CCC2)CC1`: the activation (%Activity, negative = activation) is -7.84%.
For `Cn1c(=O)c2sccc2n(Cc2ccc(Br)cc2)c1=O`, the activation (%Activity, negative = activation) is 6.79%.
Consider `c1ccc2[nH]c(-c3nc4ccccc4[nH]3)nc2c1`, for which the activation (%Activity, negative = activation) is 10.7%.
On to `OC(c1nc2ccc(F)cc2[nH]1)C(O)c1nc2ccc(F)cc2[nH]1` (centres undefined), for which the activation (%Activity, negative = activation) was 24.7%.
`CC(C)(C)OC(=O)NCCCCCNC(=O)c1[nH]cnc1C(=O)Nc1nccs1`: the activation (%Activity, negative = activation) was -6.96%.
For `COc1cccc(/C=N/NC(=O)c2[nH]nc3c2CCc2ccccc2-3)c1O` the value was 13.9%.
`C[C@H](NC(=O)c1[nH]cnc1C(=O)Nc1nccs1)c1ccccc1`: the activation (%Activity, negative = activation) was -3.71%.
Turning to `COc1cc(NC(=O)NCC2CCN(Cc3ccc(C)cc3)CC2)cc(OC)c1OC`, the activation (%Activity, negative = activation) was -1.35%.
`COc1cccc(/C=N\NC(=O)C2=NNC(=O)C2C)c1O` (centres undefined): the activation (%Activity, negative = activation) was 34.8%.
To `OC1CN=C2Sc3ccccc3N2C1` (centres undefined) belongs -100% (active).
For `O=C(Nc1ccon1)c1nc[nH]c1C(=O)NCc1ccccc1` the value was 88.5%; for `O=C(NCCN1CCOCC1)[C@H](Cc1ccccc1)N1C(=O)c2ccccc2C1=O`, -5.42%.
For the compound `Cc1ccc2c(c1)nnc1nnc(SCC(=O)O)n12`, the activation (%Activity, negative = activation) is 33.9%.
Turning to `NC(=O)COc1ccc(NC(=O)c2ccccc2-c2ccccc2)cc1`, the activation (%Activity, negative = activation) is 9.49%.
To `COc1cc(/C=C2/SC(=S)N(Cc3ccccc3)C2=O)cc(OC)c1O` belongs 3.41%; to `COc1ccc(C(=O)NNc2cc(C)nc(NNC(=O)c3ccc(OC)cc3)n2)cc1`, -9.79%.
With `Cc1ccc(NC(=O)c2cc(-c3ccccc3O)n[nH]2)cc1C`, the activation (%Activity, negative = activation) is -1.54%.
To `Cc1c(C=O)c2ccccn2c1C(=O)c1ccncc1` belongs 5.63%.
On to `CCCCOC(=O)Nc1sc2nc(C)cc(C)c2c1-n1cccc1`, for which the activation (%Activity, negative = activation) is -49%.
To `CCC(C)C(=O)Nc1ccccc1N1CCN(c2ccc(F)cc2)CC1` (centres undefined) belongs 13.6%.
Take `OCCCN1c2ccccc2Nc2nnc(-c3ccccc3)cc21`: the activation (%Activity, negative = activation) was -25.8%.
